Laboratory results reported in the supplement of paper PMC6555819.

How the values were obtained:
Assay in all cases: PBM binding z-score (relative to random genomic background probes); higher = stronger binding; sequences stand for … in GC…GCGATTGACAGCGTAGAATGAAGG
[1] = system: FXR:RXRa (NR concentration 270 nM, RXRa partner concentration 90 nM)
Outline: (§1)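 Binding z-scores were set against random background probes. The data came from custom Agilent 4×180K protein-binding microarrays carrying double-stranded probes with 34-nt variable regions, incubated 1 h with ligand-free nuclear receptor dimers. Partner-specific antibodies detected binding, and scanned fluorescence was regression-normalized.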

[2] = system: LXRa:RXRa (NR concentration 270 nM, RXRa partner concentration 90 nM)
Outline: as §1

[3] = system: LXRa homodimer (NR concentration 270 nM)
Outline: as §1

[4] = system: LXRb:RXRa (NR concentration 270 nM, RXRa partner concentration 90 nM)
Outline: as §1

[5] = system: LXRb homodimer (NR concentration 270 nM)
Outline: as §1

[6] = system: PPARa:RXRa (NR concentration 270 nM, RXRa partner concentration 90 nM)
Outline: as §1

[7] = system: PPARg:RXRa (NR concentration 180 nM, RXRa partner concentration 90 nM)
Outline: as §1

[8] = system: PPARg:RXRa 270nM:90nM, anti-RXR (NR concentration 270 nM, RXRa partner concentration 90 nM)
Outline: as §1

[9] = system: PPARg:RXRa 30nM:10nM, anti-RXR (NR concentration 30 nM, RXRa partner concentration 10 nM)
Outline: as §1

[10] = system: PPARg:RXRa 90nM:30nM, anti-RXR (NR concentration 90 nM, RXRa partner concentration 30 nM)
Outline: as §1

[11] = system: PPARg:RXRa DBDmut IVT, anti-RXR (DBD mutation: RXRa K156A/R161A, NR concentration 270 nM, RXRa partner concentration 90 nM)
Outline: as §1

[12] = system: PPARg:RXRa IVT, anti-PPARg (NR concentration 270 nM, RXRa partner concentration 90 nM)
Outline: as §1

[13] = system: PPARg DBDmut:RXRa IVT, anti-PPARg (DBD mutation: PPARg1 K132A/R137A, NR concentration 270 nM, RXRa partner concentration 90 nM)
Outline: as §1

[14] = system: PPARg DBDmut IVT, anti-PPARg (DBD mutation: PPARg1 K132A/R137A, NR concentration 270 nM)
Outline: as §1

[15] = system: PPARg homodimer (NR concentration 180 nM)
Outline: as §1

[16] = system: PXR:RXRa (NR concentration 270 nM, RXRa partner concentration 90 nM)
Outline: as §1

[17] = system: PXR homodimer (NR concentration 270 nM)
Outline: as §1

[18] = system: RARa:RXR (NR concentration 270 nM, RXRa partner concentration 90 nM)
Outline: as §1

[19] = system: RARa homodimer (NR concentration 270 nM)
Outline: as §1

[20] = system: RARb:RXRa (NR concentration 270 nM, RXRa partner concentration 90 nM)
Outline: as §1

Sequence	PBM binding z-score [1]	PBM binding z-score [2]	PBM binding z-score [3]	PBM binding z-score [4]	PBM binding z-score [5]	PBM binding z-score [6]	PBM binding z-score [7]	PBM binding z-score [8]	PBM binding z-score [9]	PBM binding z-score [10]	PBM binding z-score [11]	PBM binding z-score [12]	PBM binding z-score [13]	PBM binding z-score [14]	PBM binding z-score [15]	PBM binding z-score [16]	PBM binding z-score [17]	PBM binding z-score [18]	PBM binding z-score [19]	PBM binding z-score [20]
CGTCAATGTTCAACTAAGGTAACGTAAAGCACGC	0.964	0.0385	0.177	0.536	0.375	0.376	0.538	-0.0311	-0.0519	0.0418	0.201	0.781	0.0203	0.928	0.877	0.252	0.0149	1.05	0.784	0.573
ACAGACAGGTGAGGGAAGGTAACTCAGCTGGACG	0.596	0.155	-0.368	-0.181	-0.443	0.389	0.791	-0.0319	-0.39	-0.182	0.476	0.747	0.431	-0.614	-0.102	-0.00447	-0.0527	0.343	-0.347	0.622
ACAGACAGGTGATGAAGGTACCTCAGGCTATCAT	-0.309	-0.187	-0.266	-0.411	-0.507	-0.132	0.682	-0.0814	0.3	-0.00206	-0.0914	0.0194	0.29	0.042	-0.0635	-0.279	0.235	0.00944	-0.363	-0.00921
ATCTCTAGGTAAAAGTTAAGTGAATCCCGAGGAT	0.172	0.0131	-0.136	-0.0735	0.69	1.58	3.42	4.91	2.79	4.71	2.03	2.31	1.28	1.28	0.613	-0.127	-0.352	-0.144	0.373	0.28
CTACCAAGGTGAACAAGGTAGTTGATTACTATTC	0.29	0.269	-0.28	0.647	-0.774	1.19	0.675	0.808	0.0377	0.215	2.65	2.48	0.56	0.814	0.0631	0.0464	-0.0276	0.456	-0.151	1.53
ATAGAAAGGTCGACGAGGTGAGTATACACCGTTT	4.55	2.95	0.22	2.52	0.294	4.18	2.91	2.81	1.55	2.17	0.284	1.82	1.11	0.417	1.76	2.87	0.566	3.6	0.784	3.72
CCTCGGAGGACAACAGGAGGTCGGAGCTGCCAGA	-0.0236	-0.0275	-0.149	-0.236	-0.893	0.19	-0.122	-0.445	-0.792	-1.05	-0.0819	-0.232	-0.343	-1.52	-0.189	0.00803	-0.239	0.109	0.111	1.55
ATCTCTAGGTAACAAGTTCATTGAAAGAGAGGAC	1.22	1.89	1.5	1.8	1.27	2.75	2.82	3.03	1.55	2.63	3.39	3.28	1.38	1.78	1.57	3.71	5.1	2.06	1.52	1.89
TAGCCTAGGTCAGATCGGGCTAGTATACGCTATA	1.81	1.03	-0.52	0.639	-0.577	1.73	0.628	0.874	-0.237	0.393	0.118	1.07	-0.407	-0.708	0.037	0.63	-0.428	1.5	-0.679	2.78
CATATAGGGTCAGCTAGGCCAGAGTAGGGACGGC	4.43	3.32	-0.142	2.24	0.223	4.44	3.29	3.31	0.812	2.26	2.06	2.63	1.01	0.805	1.9	2.17	-0.332	3.31	0.466	3.96
CCTTACGGGTCACTGCAGGTTATAGCATCGGAGT	5.36	7.22	1.13	5.01	0.0222	4.88	3.68	4.35	1.16	3.15	3.51	3.76	-0.541	-0.0144	1.95	4.74	0.0878	4.05	0.239	3.97
CCTATTAGTAGACCATAAGGGCAACCGAAGCTCG	0.44	0.377	0.422	0.468	0.364	0.752	0.777	1.21	0.45	0.915	1.88	1.11	0.0545	0.0708	1.4	0.71	0.501	0.768	1.33	1.25
AGAACCAGGGCACGCTGAGTTGATAGCAGAGTAG	-0.172	0.136	-0.611	-0.397	-1.03	1.29	1.55	1.19	-0.116	0.466	4.22	3.95	0.0191	-0.605	-0.0465	0.357	-0.341	0.14	-0.234	1.34
GCAGACAGGTGAAACGCAGGTACCTCAGGGTGGC	-0.505	-0.351	-1.08	-0.737	-1.1	0.616	0.419	-0.439	-0.666	-0.889	0.673	0.204	-1.1	-1.9	-1.33	-0.784	-0.782	-0.474	-1.48	0.346
